# Assay outcomes as filed in PubChem BioAssay.
# The sample as a whole holds a higher share of hits than the screen did.
# Pf Dd2 growth = blocks in vitro growth of P. falciparum Dd2. P. falciparum Dd2 growth, SYBR Green, 72 h. Potency, µM (titrated, usually from 28.9 µM), actives largely listed as inhibitors. 4.3% of 120,000 active. AID 1347417; active = well fitted inhibition curve with a large enough effect; note: nearly all actives have a fitted effect of over 65% in size
#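 Readout: SYBR Green fluorescence, 485 nm excitation, 535 nm emission, after ~16 h lysis at 37C. Before that, Dd2-infected red cells (2.5% hematocrit) grew 72 h with compound, 29 uM top final concentration.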
# Numbers stand for hits; 0 = inactive; [ ] = dose if it differs, or a comment.
SMILES,Pf Dd2 growth
CCS(=O)(=O)c1ncc(Cl)c(C(=O)Nc2ccccc2)n1,0
Cc1ccc2c(c1)C(c1ccccc1)N(C(=O)c1ccc(S(=O)(=O)N3CCCC3)cc1)CC(=O)N2 (centres undefined),0
Cc1ccc(C(=O)N2CCC3(CC2)CC(N(Cc2ccccc2)C2CC2)CCO3)s1 (centres undefined),1.6µM
COC(=O)CNC(=O)N1CCC(Cc2noc(-c3ccncc3)n2)C1 (centres undefined),0
CCc1nn2c(=O)c(S(=O)(=O)Nc3cccc(F)c3)c(C)nc2s1,0
COc1ccc(-n2nc(C3CCN(C(=O)Nc4ccccc4)CC3)[nH]c2=O)cc1,0
CCOCCOC1CCN(C(=O)c2cccc(F)c2)CC1,0
Cc1cccn2c(=O)c(C(=O)NCCc3ccc(Cl)cc3)cnc12,0
CN(C)C(=O)c1ccc(-c2ncc3c(n2)OCCN(Cc2ccccc2)C3=O)cc1,2.2µM
O=C(O)CCn1ccc2cc(S(=O)(=O)N3CCCCC3)ccc21,0
CS(=O)(=O)N1CCC(C2CCN(Cc3cccs3)C2)CC1 (centres undefined),13µM
Cc1ccc(-c2c(C)n3c4c(=O)n(C)c(=O)n(C)c4nc3n2-c2cccc(O)c2)cc1,10µM
CCOC(=O)C1CCN(C(=O)C2CCN(C3=NS(=O)(=O)C(c4ccc(C)c(C)c4)=C3C)CC2)CC1,4µM
COc1ccc(CSc2nc3ccncc3n2CC(=O)Nc2cc(C)cc(C)c2)cc1,0
CC1=C(C(=O)Nc2ccc(C)cc2C)C(c2ccc(C(=O)O)cc2)n2nc(SCc3ccccc3)nc2N1 (centres undefined),0
COC1CCC12CCN(C(=O)CC1CCN(C(C)=O)CC1)CC2 (centres undefined),0
COc1ccc(-c2cc(C[C@H]3CNCC[C@H]3CC(=O)NCc3ccc(OC)c(OC)c3)no2)cc1,0
COc1cc(NC(=O)CC2C(=O)N(c3ccccc3)C(=O)N2Cc2ccc(F)cc2)cc(OC)c1 (centres undefined),0
Cn1c([C@H]2CCN(S(=O)(=O)c3ccc(F)cc3)C2)nc2ccccc21,0
CC(C)NC(=O)N1CCC(N2CC(OCC3CC3)C23CCCCC3)CC1 (centres undefined),0
Cc1ccc(NC(=O)c2sc(-n3nc(C)c(Cc4ccc(Cl)cc4)c3C)nc2C)cc1,0
CCC(Cc1ccccc1)NC(=O)Cn1ncc2c3ccccc3n(Cc3ccc(F)cc3)c2c1=O (centres undefined),0
COc1ccccc1CN[C@H]1CC(C)(C)[C@@H]2C[C@@](C)(O)CC[C@]12CCC(=O)NCCc1c[nH]c2ccccc12,0
COc1ccc(NC(=O)N2CCC(n3c(C)nc4cccnc43)CC2)cc1OC,0
COc1ccc(C(=O)N2CCCCCCNC(=O)[C@@H]3CCC[C@@H]32)cc1,0
SMILES,Pf Dd2 growth
COCc1nncn1C1CCN(S(=O)(=O)c2ccc(F)c(F)c2)CC1,0
CC(=O)N1CCN(c2nc3c(s2)CC(C(=O)NCc2ccccc2C)CC3)CC1 (centres undefined),0
O=C(C1CC1)N(C1CCOCC1)C1CCN(S(=O)(=O)c2cc(F)cc(F)c2)CC1,0
CCN(CC)c1cc(C)c2cc(NC(=O)c3ccc(F)cc3Cl)ccc2n1,0
Cc1cccc(CN2CCC(CNc3ncnc4onc(-c5ccc(Cl)cc5)c34)CC2)c1,0
CN(C)c1nc2c(c(=O)[nH]1)CCN(Cc1ccccc1Br)CC2,1.1µM
COc1ccc(C2C(C(N)=O)=C(C)Nc3nc(-c4ccccc4Cl)nn32)cc1 (centres undefined),0
O=C(NCc1nnc2ccc(-c3ccc(Cl)cc3)nn12)c1ccc(F)c(F)c1,0
O=C(NCc1ccc(Cl)cc1)C1CCCN(c2cnn(Cc3ccccc3)c(=O)c2)C1 (centres undefined),11µM
CN(C)c1ccc(-c2ccnc(N[C@H]3CO[C@H]4[C@@H]3OC[C@H]4OC(=O)Nc3ccc(Oc4ccccc4)cc3)n2)cc1,0
C[C@@H](NC(=O)N1CCC(n2cc(CO)nn2)CC1)c1ccc(F)cc1,0
CC(=O)N1CC2(Cc3ccccc31)CN(C(=O)c1ccc(C(F)(F)F)cc1)C2,0
Cc1cccc(NC(=O)CCC2CCN(C(=O)CCCc3cccs3)CC2)c1,0
CCC1CCc2nc3sc(C(=O)Nc4ccc(F)c(Cl)c4)c(N)c3cc2C1 (centres undefined),0
N#Cc1c(C(F)(F)F)cc(-c2ccc(F)cc2)nc1SCC(=O)Nc1ccccc1,0
CCc1c(C)sc2c1CCN(C(=O)Nc1ccccc1C(=O)OC)C2c1ccc(OC)cc1 (centres undefined),0
CN(Cc1ccc(-c2ccccc2)cc1)C(=O)Nc1ccccc1,0
COc1ccc(Nc2cc(C(=O)NCCCN(C)C3CCCCC3)c3ccccc3n2)c(OC)c1,8.9µM
COc1ccc(-c2cc(-c3cccc(CO)c3)cn3cncc23)cn1,3.98µM
COc1ccccc1-c1ncc2c(n1)OCCN(c1cccc(C(F)(F)F)c1)C2=O,0
CN1CC(=O)N(C2CCC2)Cc2c(NCc3ccccc3)ncnc21,0
CC(C)Oc1cccc2c1c(NC(=O)c1ccn(C)n1)nn2Cc1ccccc1,8.9µM
CN(CC1(C)CCOCC1)C(=O)c1ccc2ncccc2c1,0
Cc1nnc(CN(C)Cc2ccccc2OCC(O)CN2CCSCC2)o1 (centres undefined),0
O=C(Cc1cccc(F)c1)N1CCCN(C(=O)C2CC2)c2ccccc21,0
SMILES,Pf Dd2 growth
CCOC(=O)c1ccccc1NC(=O)c1nn(-c2ccc(C)cc2)c(=O)n(C)c1=O,0
COc1ccc(-c2nnc3n2CCN(C(C)=O)C3)cc1,0
COc1ccc(C2CC(=O)Nc3c2c(=O)[nH]c2nc4ccccc4n32)cc1 (centres undefined),0
CCNC(=O)CC1=C2CCCCC2N(C)C1=O (centres undefined),0
CNC(=O)CCn1ncc2cc(OC3CCc4cccc(-c5ccc(O)c(F)c5)c43)ccc21 (centres undefined),0
O=C(NCCc1noc(C2CC2)n1)C1(c2ccccc2)CC1,0
CSc1ncc(Cl)c(C(=O)Nc2cc(C(F)(F)F)ccc2Cl)n1,0
Cn1c(-c2nc(-c3cn4ccccc4n3)no2)cc(=O)n(C)c1=O,0
COc1ccc(-c2noc([C@@H](C)NC(=O)COc3ccccc3)c2C(=O)O)cc1,0
CN(C1CCCCC1)S(=O)(=O)c1ccc2c(c1)c(=O)c(C(=O)N1CCN(c3ccc(F)cc3)CC1)cn2C,0
CCCOC(=O)N1CCCC(c2nnc(CN3CCOCC3)n2C)C1 (centres undefined),0
CC(=O)N1Cc2ccccc2CC2(CCN(CC3CCCC3)CC2)C1,0
CCOC(=O)c1c(NC(=O)COc2ccc(Cl)cc2C)sc2c1CCCCC2,0
Cc1ccc(NC(=O)CCS(=O)(=O)c2cc3c4c(c2)CCN4C(=O)CC3)c(C)c1,0
COc1ccc(-c2cc(-c3ccc(F)cc3)nc3c2COc2ccc(F)cc2-3)cc1,0
Cc1ccccc1-c1nc2cnccn2c1NCCC(=O)NC1CCCCC1,0
Cc1cccc(OCC(=O)Nc2ccc(Cl)c(-c3nc4ccccc4[nH]3)c2)c1,0
COCCn1nc2n(c1=O)CCN(C(=O)Cc1c[nH]c3ccccc13)CC2,0
CCc1ccccc1NC(=O)CCNS(=O)(=O)c1ccc2c(c1)CCN2C(=O)C1CC1,0
Cc1cccc(CNC(=O)c2ccc3c(c2)c(C)c(C)n3Cc2ccccc2)c1,0
COc1ccc(NC(=O)NCC2CCOCC2)c(C)c1,0
CCCN(C(=O)c1cn(CC(C)C)c(=O)c2cc(OC)c(OC)cc12)c1cccc(C)c1,0
O=C1NC(=NC2CCCCC2)C2(CCCN(Cc3ccc(F)cc3)C2)N1c1cc(F)cc(F)c1 (centres undefined),7.94µM
